Assay outcomes: PubChem BioAssay, National Center for Advancing Translational Sciences (NCATS)
Hits are enriched below; roughly 1.7% of the tested compounds scored in any of these assays.
ALOX15B inhib: blocks human 15-lipoxygenase 2 activity; O15296; purified 15hLO-2, xylenol orange hydroperoxide absorbance; Potency, µM (highest dose often 57.1 µM), most hits filed as inhibitors; 110,000 compounds, 0.56% hits; further: nearly all actives have a fitted effect of over 60% in size
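Screening format was qHTS against 50 nM purified 15hLO-2 in Hepes pH 7.5 with detergent. Activity follows hydroperoxide formation from 45 uM arachidonic acid, measured as 573:405 nm absorbance ratio of the ferric-xylenol orange complex.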
Caspase-7 inhib: blocks human caspase-7 allosterically or competitively | P55210 | recombinant caspase-7, Ac-DEVD-AFC fluorescence rate | Potency, µM (highest dose often 57.5 µM), hits mostly inhibitors | 75,000 compounds, 0.02% hits; active means well fitted inhibition curve with a large enough effect in the main read-out, with a control signal flat, not every such curve was filed as active; inconclusive means small, poorly fitted or top-dose-only effect, or a change in a side signal
Target sequence (P55210 24-198 limits assumed): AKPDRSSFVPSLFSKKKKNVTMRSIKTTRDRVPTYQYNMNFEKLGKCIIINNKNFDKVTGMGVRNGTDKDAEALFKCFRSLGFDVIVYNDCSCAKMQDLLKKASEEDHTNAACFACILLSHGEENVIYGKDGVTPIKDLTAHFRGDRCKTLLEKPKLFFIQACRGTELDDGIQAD
Target sequence (P55210 207-303 limits assumed): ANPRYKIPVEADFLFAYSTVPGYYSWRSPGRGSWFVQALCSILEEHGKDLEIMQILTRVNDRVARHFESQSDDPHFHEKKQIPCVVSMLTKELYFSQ
Caspase-1 inhib: blocks human caspase-1 allosterically or competitively | 75,000 compounds, 0.03% hits | P29466 | Caspase-1 enzyme, Ac-WEHD-AFC fluorogenic rate | Potency, µM (series often up to 57.5 µM), usual class: inhibitors
Target sequence (P29466 120-297 limits assumed): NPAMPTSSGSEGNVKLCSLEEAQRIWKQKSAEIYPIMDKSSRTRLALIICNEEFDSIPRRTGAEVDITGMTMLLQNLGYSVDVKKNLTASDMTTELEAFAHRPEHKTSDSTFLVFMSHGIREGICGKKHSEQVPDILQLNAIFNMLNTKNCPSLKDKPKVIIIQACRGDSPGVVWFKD
Target sequence (P29466 317-404 limits assumed): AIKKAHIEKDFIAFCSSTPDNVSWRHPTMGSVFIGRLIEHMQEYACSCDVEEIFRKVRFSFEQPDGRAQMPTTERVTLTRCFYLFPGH
15-hLO inh: 15-hLO (ALOX15) enzyme inhibition; purified 15hLO-1, xylenol orange hydroperoxide absorbance; Potency, µM (top dose mostly 57.1 µM), hits mostly inhibitors; 74,000 compounds, 1.4% hits; AID 887; P16050; further: nearly all actives have a fitted effect of over 55% in size
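Quantitative HTS in 25 mM Hepes pH 7.5 containing 0.01% Triton X-100: human 15hLO-1 at 40 nM, arachidonic acid at 50 uM, 6 min turnover. Product quantified via ferrous oxidation/xylenol orange, 573:405 nm absorbance ratio.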
ERK AVP block: inhibitors of vasopressin-stimulated ERK signaling pathway | HEK293-V1b, vasopressin-stimulated pERK AlphaScreen | Potency, µM (titrated, usually from 57.5 µM), hits mostly inhibitors | 72,000 compounds, 0.99% hits; further: nearly all actives have a fitted effect of over 55% in size
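Phosphorylated ERK1/2 detected via AlphaScreen bead proximity in lysates of V1b-expressing HEK293 cells given 25 nM vasopressin for 5 min after 30 min compound exposure (37 °C). AC50 from Hill equation; basal DMSO 0%, vasopressin 100%.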
Large screens that a line does not name were inactive. Unless noted, the call rests on the fitted dose curve; in most records, active means well fitted curve in the direction sought with a large enough effect; inconclusive means small, poorly fitted or top-dose-only effect, or another doubt; inactive means no such curve, though single readings can be large; an effect the other way counts as inactive or inconclusive.

Oc1ccccc1-c1nc(NCC2CCCO2)c2ccccc2n1 (stereo unspecified)	Caspase-1 inhib inconclusive, ERK AVP block 32µM
NC(=O)c1csc(-c2ccncc2)n1	none (no result: Caspase-7 inhib, Caspase-1 inhib, 15-hLO inh, ERK AVP block)
CC1=NOC(=O)/C1=C\c1ccc(-c2cc(Cl)ccc2Cl)o1	ALOX15B inhib 2µM (no result: Caspase-7 inhib, Caspase-1 inhib, 15-hLO inh, ERK AVP block)
COc1ccc(-c2cnnc(CCCn3ccnc3-c3ccccc3)n2)cc1	none (no result: ALOX15B inhib)
CCOC(=O)c1nn(-c2ccccc2)c(=O)c2c(N)scc12	Caspase-1 inhib inconclusive, 15-hLO inh 5µM
Cc1noc(C)c1-c1nc(Nc2ccc(F)cc2)c2ccccc2n1	15-hLO inh 16µM
N[C@@H](Cc1c[nH]c2ccc(O)cc12)C(=O)O	15-hLO inh inconclusive
CSc1nncc(/C(C)=N\Nc2cccc(C)c2)n1	ALOX15B inhib 3.2µM (no result: Caspase-7 inhib, Caspase-1 inhib, 15-hLO inh, ERK AVP block)
Cc1noc(C)c1-c1nc(NCc2cccs2)c2ccccc2n1	15-hLO inh 13µM, ERK AVP block inconclusive
COc1ccc(OC)c(S(=O)(=O)Nc2ccc(O)c3ccccc23)c1	ALOX15B inhib 16µM, Caspase-1 inhib inconclusive, 15-hLO inh 25µM
CN(C)C(=O)c1ccc(-c2ccc3ncnc(NCc4ccccc4)c3c2)cc1	ERK AVP block 25µM
COc1ccccc1CNc1ncnc2ccc(-c3cccc(NS(C)(=O)=O)c3)cc12	ERK AVP block 16µM
CNC(=O)[C@H]1O[C@H](n2cnc3c(NCc4cccc(I)c4)ncnc32)[C@@H](O)[C@@H]1O	ERK AVP block inconclusive
CC(C)=CCC/C(C)=C/CO/N=C1/C[C@@H](O)[C@@H](O)[C@@H]2[C@@H]3C(=O)N(C(C)(C)C)C(=O)[C@H]3CC[C@@H]12	none (no result: ALOX15B inhib)
CCC(C)(C)n1nnnc1CN(Cc1ccco1)Cc1cc2cc3c(cc2[nH]c1=O)OCO3	15-hLO inh 0.0079µM, ERK AVP block inconclusive
CC(C)(C)c1cc(/C=C(\C#N)C(N)=S)cc(C(C)(C)C)c1O	ALOX15B inhib 13µM, 15-hLO inh inconclusive
Cc1cc2c(c(=O)o1)[C@H](O)[C@H]1O[C@@H]1C2=O	15-hLO inh inconclusive (no result: ALOX15B inhib)
CNC(=O)[C@H]1O[C@H](n2cnc3c(NCc4cccc(I)c4)nc(Cl)nc32)[C@@H](O)[C@@H]1O	ERK AVP block 16µM
O=C(O)c1ccncc1.O=C(O)c1ccncc1.[Cl][Pt]([Cl])([Cl])[Cl]	none (no result: 15-hLO inh)
CCOC(=O)c1cccc(Nc2nc(C)cc(C)n2)c1	none
CC(=O)N[C@H]1[C@@H](O[C@@H](C)C(=O)O)[C@H](O)[C@H](CO)O[C@@H]1O	none
COc1ccc(NC2CC(=O)N(C(C)C)C2=O)cc1 (stereo unspecified)	none
N#CC1=C2SCC(O)(c3ccccc3)N2C(=O)CC1c1ccccc1 (stereo unspecified)	none (no result: Caspase-7 inhib, Caspase-1 inhib, 15-hLO inh, ERK AVP block)
COCCn1c(=O)c(-c2ccc(F)cc2)nc2cnc(N(C)C)nc21	Caspase-7 inhib inconclusive (no result: Caspase-1 inhib)
O=C(O)[C@H]1C[C@@H](CP(=O)(O)O)CCN1	15-hLO inh inconclusive
Cc1ccc(C)c(C(=O)c2c(C)nc3sccn23)c1	15-hLO inh 16µM, ERK AVP block inconclusive
Fc1ccc(Nc2ncncc2-c2ccoc2)cc1	none
OC[C@@H]1O[C@H](O)[C@@H](Cl)[C@H](O)[C@@H]1O	none
O=C(O)C=Cc1ccc(Cn2ccnc2)cc1	none
C[C@@H]1CC[C@H]2C(=O)N3[C@@H](CC[C@@H](C)[C@@H]3c3ccc(Br)cc3)C(=O)N2[C@@H]1c1ccc(Br)cc1	15-hLO inh inconclusive (no result: ALOX15B inhib)
CN1CCN(c2ncnc3c2[nH]c2ccc(F)cc23)CC1	none (no result: Caspase-7 inhib, Caspase-1 inhib, 15-hLO inh, ERK AVP block)
CC1=C/C(=C(/c2ccc(O)c(C)c2)c2ccccc2C(=O)O)C=CC1=O	none
N[C@@H](Cc1cc(-c2ccc(Cl)cc2Cl)cc(CP(=O)(O)O)c1O)C(=O)O	15-hLO inh 12.6µM, ERK AVP block inconclusive
O=C(O)c1cc(NCc2cccs2)ccc1N1CCOCC1	none
CC(=O)OCCC(C)CCC=C(C)C (stereo unspecified)	15-hLO inh 10µM
CCOC(=O)c1ccc(N2CSC3=C(C#N)C(c4cccs4)CC(=O)N3C2)cc1 (stereo unspecified)	15-hLO inh 13µM
COc1ccc(CCNc2oc(COc3ccc(Br)cc3)nc2C#N)cc1OC	ERK AVP block 20µM
O=S(=O)(O)c1ccc2c(N=Nc3c(O)ccc4ccccc34)cccc2c1	none
COC(=O)c1c(C(=O)OC)c2n(c1C)Cc1ccccc1C2	15-hLO inh 7.9µM
CN(C)S(=O)(=O)c1ccc2c(c1)c(=O)c(C(=O)NCCCN1CCCCCC1)cn2C	15-hLO inh inconclusive, ERK AVP block 16µM (no result: ALOX15B inhib)
CC(C)n1c(=S)[nH]c2c1c(=O)[nH]c(=O)n2C	ALOX15B inhib 13µM, 15-hLO inh inconclusive
Cc1ccc(C2CC(=O)Oc3cc(C)c(Cl)c(C)c32)cc1 (stereo unspecified)	none (no result: Caspase-7 inhib, Caspase-1 inhib, 15-hLO inh, ERK AVP block)
O=C=Nc1ccc(Cc2ccc(N=C=O)cc2)cc1	none
CCc1cccc(NC(=O)CSC2=NS(=O)(=O)c3ccccc32)c1	ALOX15B inhib 5µM (no result: Caspase-7 inhib, Caspase-1 inhib, 15-hLO inh, ERK AVP block)
N=c1c2c(-c3ccccc3)c(-c3ccccc3)n(Cc3ccco3)c2ncn1Cc1ccco1	15-hLO inh 25µM, ERK AVP block inconclusive
CCOC(=O)c1c(-c2ccc(C)o2)csc1NC(=O)COC(=O)c1cccs1	15-hLO inh inconclusive (no result: ALOX15B inhib)
COc1ccc(CNc2ncnc3ccc(-c4c(C)noc4C)cc23)c(OC)c1	ERK AVP block inconclusive
Cc1ccc(-n2nnnc2SCC(N)=O)c(C)c1	none
CCOC(=O)c1c(-c2ccc(C)o2)csc1N	Caspase-7 inhib inconclusive, 15-hLO inh 1.6µM, ERK AVP block inconclusive (no result: Caspase-1 inhib)
COCC(=O)N1CCC2(CC1)CCN(c1ccncc1)CC2	none
O=S(=O)(NC1CC2CCC1C2)c1ccc2c(c1)OCCO2 (stereo unspecified)	ERK AVP block 25µM
Cc1ccc2cc(CN(CCN3CCOCC3)Cc3nnnn3Cc3ccco3)c(=O)[nH]c2c1C	none
CCCC(=O)c1cc(O)c(O)cc1O	ALOX15B inhib inconclusive, 15-hLO inh 4µM
NC1=CC(=O)c2cccc3cccc1c23	15-hLO inh 5µM (no result: ALOX15B inhib)
C[N+]1(C)CC[C@@H](OC(=O)[C@@](O)(c2ccccc2)C2CCCC2)C1	none
Cc1cc(C)nc(Nc2n[nH]c(-c3cccc4ccccc34)n2)n1	none (no result: Caspase-7 inhib, Caspase-1 inhib, 15-hLO inh, ERK AVP block)
